Source: PubChem BioAssay AID2428 (Vanderbilt High Throughput Screening Facility, 2010)
Measured potencies and affinities stand elsewhere.

These compounds were tested against Muscarinic acetylcholine receptor M3 (Homo sapiens) (UniProt P20309) (assay: human M3 receptor positive allosteric modulation, dose response, selectivity assay for M1 PAM project, cell-based, CHO-K1 hM3, Fluo-4 calcium, ACh EC20 (AID 2428)). Details: ACh EC20 potentiation; series mostly up to 30 µM; percent of max ACh response: at the top concentration;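 active means compound whose fitted concentration response curve has an R squared above 0.5; inactive means the rest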.
Muscarinic acetylcholine receptor M3 (Homo sapiens), sequence (P20309 whole entry, looked up): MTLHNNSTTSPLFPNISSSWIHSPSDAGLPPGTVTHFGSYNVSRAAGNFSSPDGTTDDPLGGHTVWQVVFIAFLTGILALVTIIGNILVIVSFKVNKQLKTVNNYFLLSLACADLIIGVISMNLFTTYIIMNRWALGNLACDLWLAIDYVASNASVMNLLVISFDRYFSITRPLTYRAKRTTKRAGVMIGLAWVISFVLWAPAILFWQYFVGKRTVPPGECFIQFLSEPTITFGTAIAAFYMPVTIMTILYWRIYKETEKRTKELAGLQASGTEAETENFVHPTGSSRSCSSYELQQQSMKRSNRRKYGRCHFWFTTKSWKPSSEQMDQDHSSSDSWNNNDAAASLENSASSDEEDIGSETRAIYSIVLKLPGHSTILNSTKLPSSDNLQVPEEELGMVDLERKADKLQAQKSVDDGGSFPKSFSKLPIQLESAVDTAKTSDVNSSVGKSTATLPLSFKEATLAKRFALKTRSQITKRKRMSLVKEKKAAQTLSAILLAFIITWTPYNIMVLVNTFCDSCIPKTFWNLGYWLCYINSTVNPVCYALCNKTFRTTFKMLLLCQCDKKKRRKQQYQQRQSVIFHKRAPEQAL

Percent of max ACh response, inactive:
Cc1cc(NC(=O)CS(=O)(=O)c2cn(Cc3cccc(Cl)c3)c3ccccc23)no1 24%, Cc1cc(NC(=O)CS(=O)(=O)c2cn(Cc3ccccc3Cl)c3ccccc23)no1 12.8%, Cn1cc(-c2cc(F)c(CN3C(=O)C(=O)c4ccccc43)c(F)c2)cn1 15.7%, O=C1C(=O)N(Cc2ccc(Oc3ccccc3)cc2)c2ccc(OC(F)(F)F)cc21 29.2%, Cn1cc(-c2ccc(CN3C(=O)C(=O)c4ccccc43)c(F)c2)cn1 18%, Cc1cc(NC(=O)CS(=O)(=O)c2cn(Cc3cc(Br)ccc3F)c3ccccc23)no1 2.88%, Cc1cc(NC(=O)CS(=O)(=O)c2cn(Cc3cccc(-c4ccn(C)n4)c3)c3ccccc23)no1 21.3%, Cc1cc(NC(=O)CS(=O)(=O)c2cn(Cc3cccc(F)c3)c3ccccc23)no1 4.68%
